Experimental data published in paper PMC5540273 (PLoS ONE, 2017).

The compounds below were run on T1, RSK4(Kin.Dom.2-C-terminal). Details: concentration: 1 μM,replicates: in singlicate; n = 1.
T1 construct: gene RPS6KA6
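Further: KINOMEscan kinase panel screen.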

Row | Compound | %Inh
1 | Cc1ccn2nc(-c3ccc(F)cc3)c(-c3ccncc3)c2c1.Cl [GW457859] | 85%
2 | CS(=O)c1ccc(-c2coc3ccc(-c4n[nH]c(=O)o4)cc23)cc1 (centres unmarked) | 27%
3 | C[C@@H](Oc1cc(-n2cnc3cc(-c4cnn(C)c4)ccc32)sc1C(N)=O)c1ccccc1Cl [GSK580432] | 7%
4 | CN1CCN(CCCNc2nccc(-c3c(-c4ccc(F)cc4)nn4cc(C(N)=O)ccc34)n2)CC1 [GW622475] | 91.6%
5 | C[C@@H](Oc1cc(-n2cnc3ccc(-c4ccncc4)cc32)sc1C(N)=O)c1ccccc1Cl [GSK483724] | 0%
6 | CS(=O)(=O)c1cccc(CNc2nc(Nc3ccc4c(c3)[C@@H]3C[C@@H]4CNC3=O)ncc2C(F)(F)F)c1 | 5%
7 | COc1cc(Nc2nccc(N3CCC(NC(=O)c4cccc(C#N)c4)C3)n2)cc(OC)c1OC (centres unmarked) [GSK1379751] | 9%
8 | COc1cccc(OC)c1C(=O)Nc1cccc(-c2nn3ccccc3c2-c2ccnc(Nc3cccc(F)c3)n2)c1 [GSK361065] | 12%
9 | O=C(NOCC1CC1)c1cc(Br)c(F)c(F)c1Nc1ccc(I)cc1Cl | 21%
10 | CNC(=O)c1ccccc1Nc1nc(Nc2cccc(CS(C)(=O)=O)c2)ncc1C.O=CO [GSK1520489] | 49%
11 | C[C@@H]1CNc2c(sc3ccc4nc(-c5ccc(O)cc5)ccc4c23)C(=O)N1 | 8%
12 | O=C(Nc1cccc(Oc2ccc3nccn3n2)c1)Nc1cccc(C(F)(F)F)c1 | 0%
13 | NC(=O)Nc1sc(-c2ccc(F)cc2)cc1C(N)=O [GW789449] | 4%
14 | NC(=O)c1ccc(-c2cc3ncnc(SCC(=O)O)c3s2)cc1 | 0%
15 | Cc1n[nH]c2cc(Nc3ccnc(Nc4cccc(CN5CCOCC5)c4)n3)ccc12 [GW682569] | 16%
16 | O=c1[nH]cc(-c2ccc(O)cc2)c2sc(-c3ccncc3)cc12 [GSK1033723] | 15%
17 | COC(=O)Nc1nc2cc(Oc3ccc(NC(=O)Nc4cc(C(F)(F)F)ccc4Cl)cc3)ccc2[nH]1.Cl [GW697465] | 25%
18 | O=C1NCCc2[nH]c(-c3ccncc3)cc21 | 25%
19 | Cl.Cl.NC[C@H](CC1CCCCC1)NC(=O)c1ccc(-c2ccnc3[nH]ccc23)s1 [GSK1581428] | 12%

Row | Compound | %Inh
20 | CC(=O)Nc1nc2cnc(Nc3cc(NC(=O)c4cccc(CC(C)(C)C#N)c4)ccc3C)nc2s1 | 0%
21 | O=C(Nc1ccc(Oc2ccc3nc(NC(=O)C4CC4)cn3n2)c(F)c1)c1cccn(-c2ccccc2)c1=O | 0%
22 | CC(=O)Nc1ccc(-c2cc3ncnc(SCC(=O)O)c3s2)cc1 | 18%
23 | COC(=O)c1cccc(NC(=O)NC2CCN(c3ccnc(NCc4ccc(F)cc4)n3)CC2)c1 [GSK1379860] | 0%
24 | COc1ccc(Nc2nccc(N3CCC(NC(=O)c4cccc(C#N)c4)C3)n2)cc1 (centres unmarked) [GSK1379730] | 0%
25 | Cn1ccc2ncnc(Oc3ccc(NC(=O)Nc4cncc(C(F)(F)F)c4)c(Cl)c3)c21 | 12%
26 | Cn1ccc2ncnc(Oc3ccc(NC(=O)Nc4cnn(C(C)(C)C)c4)c(Cl)c3)c21 | 0%
27 | COc1cccc(C2=C(Nc3cccc(Cl)c3)C(=O)NC2=O)c1 [SB-341556] | 76%
28 | Cn1ccc2ncnc(Oc3ccc(NC(=O)Nc4cccc(C(F)(F)F)c4)c(F)c3)c21 | 2%
29 | CC(C(=O)NC1CCN(c2ccnc(Nc3ccc(F)cc3)n2)C1)c1ccc(Cl)cc1 (centres unmarked) [GSK1379713] | 0%
30 | O=C(NCC1CC1)c1ccc(-c2cc(C(=O)NC3CC3)ccc2F)cc1 [GW810445] | 0%
31 | Cc1cccc2c(-c3ccncc3)c(-c3ccc(F)cc3)nn12.Cl [GW461487] | 83%
32 | c1ccc(Oc2ccc(Nc3ccnc4ccc(-c5ccccn5)cc34)cc2)cc1 [GW407034] | 14%
33 | O=C(Nc1ccccc1)c1cccc(Oc2ccc3nccn3n2)c1 | 0%
34 | Cc1ccc2c(-c3ccnc(Nc4ccc(C(F)(F)F)cc4)n3)cnn2n1 [GW819776] | 0%
35 | CC(C)c1nc(-c2cccc(NS(=O)(=O)c3ccccc3)c2)c(-c2ccnc(Nc3ccc4c(c3)CN(C)CC4)n2)s1 [GSK1649598] | 46%
36 | CN(c1ccccc1CNc1nc(Nc2ccc3c(c2)CC(=O)N3)ncc1C(F)(F)F)S(C)(=O)=O | 2%
37 | CCn1c(-c2nonc2N)nc2cncc(Br)c21 [SB-738004] | 29%

What follows are compounds tested on S6K1. Details: concentration: 1 μM,replicates: in singlicate; n = 1.

Row | Compound | %Inh
38 | Cc1ccn2nc(-c3ccc(F)cc3)c(-c3ccncc3)c2c1.Cl [GW457859] | 1%
39 | CS(=O)c1ccc(-c2coc3ccc(-c4n[nH]c(=O)o4)cc23)cc1 (centres unmarked) | 3%
40 | C[C@@H](Oc1cc(-n2cnc3cc(-c4cnn(C)c4)ccc32)sc1C(N)=O)c1ccccc1Cl [GSK580432] | 0%
41 | CN1CCN(CCCNc2nccc(-c3c(-c4ccc(F)cc4)nn4cc(C(N)=O)ccc34)n2)CC1 [GW622475] | 8%
42 | C[C@@H](Oc1cc(-n2cnc3ccc(-c4ccncc4)cc32)sc1C(N)=O)c1ccccc1Cl [GSK483724] | 0%
43 | CS(=O)(=O)c1cccc(CNc2nc(Nc3ccc4c(c3)[C@@H]3C[C@@H]4CNC3=O)ncc2C(F)(F)F)c1 | 0%
44 | COc1cc(Nc2nccc(N3CCC(NC(=O)c4cccc(C#N)c4)C3)n2)cc(OC)c1OC (centres unmarked) [GSK1379751] | 0%
45 | COc1cccc(OC)c1C(=O)Nc1cccc(-c2nn3ccccc3c2-c2ccnc(Nc3cccc(F)c3)n2)c1 [GSK361065] | 0%
46 | O=C(NOCC1CC1)c1cc(Br)c(F)c(F)c1Nc1ccc(I)cc1Cl | 19%
47 | CNC(=O)c1ccccc1Nc1nc(Nc2cccc(CS(C)(=O)=O)c2)ncc1C.O=CO [GSK1520489] | 85%
48 | C[C@@H]1CNc2c(sc3ccc4nc(-c5ccc(O)cc5)ccc4c23)C(=O)N1 | 6%
49 | O=C(Nc1cccc(Oc2ccc3nccn3n2)c1)Nc1cccc(C(F)(F)F)c1 | 0%
50 | NC(=O)Nc1sc(-c2ccc(F)cc2)cc1C(N)=O [GW789449] | 3%
51 | NC(=O)c1ccc(-c2cc3ncnc(SCC(=O)O)c3s2)cc1 | 15%
52 | Cc1n[nH]c2cc(Nc3ccnc(Nc4cccc(CN5CCOCC5)c4)n3)ccc12 [GW682569] | 0%
53 | O=c1[nH]cc(-c2ccc(O)cc2)c2sc(-c3ccncc3)cc12 [GSK1033723] | 0%
54 | COC(=O)Nc1nc2cc(Oc3ccc(NC(=O)Nc4cc(C(F)(F)F)ccc4Cl)cc3)ccc2[nH]1.Cl [GW697465] | 23%
55 | O=C1NCCc2[nH]c(-c3ccncc3)cc21 | 11%
56 | Cl.Cl.NC[C@H](CC1CCCCC1)NC(=O)c1ccc(-c2ccnc3[nH]ccc23)s1 [GSK1581428] | 93%

Row | Compound | %Inh
57 | CC(=O)Nc1nc2cnc(Nc3cc(NC(=O)c4cccc(CC(C)(C)C#N)c4)ccc3C)nc2s1 | 0%
58 | O=C(Nc1ccc(Oc2ccc3nc(NC(=O)C4CC4)cn3n2)c(F)c1)c1cccn(-c2ccccc2)c1=O | 0%
59 | CC(=O)Nc1ccc(-c2cc3ncnc(SCC(=O)O)c3s2)cc1 | 0%
60 | COC(=O)c1cccc(NC(=O)NC2CCN(c3ccnc(NCc4ccc(F)cc4)n3)CC2)c1 [GSK1379860] | 0%
61 | COc1ccc(Nc2nccc(N3CCC(NC(=O)c4cccc(C#N)c4)C3)n2)cc1 (centres unmarked) [GSK1379730] | 0%
62 | Cn1ccc2ncnc(Oc3ccc(NC(=O)Nc4cncc(C(F)(F)F)c4)c(Cl)c3)c21 | 0%
63 | Cn1ccc2ncnc(Oc3ccc(NC(=O)Nc4cnn(C(C)(C)C)c4)c(Cl)c3)c21 | 1%
64 | COc1cccc(C2=C(Nc3cccc(Cl)c3)C(=O)NC2=O)c1 [SB-341556] | 23%
65 | Cn1ccc2ncnc(Oc3ccc(NC(=O)Nc4cccc(C(F)(F)F)c4)c(F)c3)c21 | 22%
66 | CC(C(=O)NC1CCN(c2ccnc(Nc3ccc(F)cc3)n2)C1)c1ccc(Cl)cc1 (centres unmarked) [GSK1379713] | 0%
67 | O=C(NCC1CC1)c1ccc(-c2cc(C(=O)NC3CC3)ccc2F)cc1 [GW810445] | 0%
68 | Cc1cccc2c(-c3ccncc3)c(-c3ccc(F)cc3)nn12.Cl [GW461487] | 5%
69 | c1ccc(Oc2ccc(Nc3ccnc4ccc(-c5ccccn5)cc34)cc2)cc1 [GW407034] | 2%
70 | O=C(Nc1ccccc1)c1cccc(Oc2ccc3nccn3n2)c1 | 0%
71 | Cc1ccc2c(-c3ccnc(Nc4ccc(C(F)(F)F)cc4)n3)cnn2n1 [GW819776] | 29%
72 | CC(C)c1nc(-c2cccc(NS(=O)(=O)c3ccccc3)c2)c(-c2ccnc(Nc3ccc4c(c3)CN(C)CC4)n2)s1 [GSK1649598] | 66%
73 | CN(c1ccccc1CNc1nc(Nc2ccc3c(c2)CC(=O)N3)ncc1C(F)(F)F)S(C)(=O)=O | 22%
74 | CCn1c(-c2nonc2N)nc2cncc(Br)c21 [SB-738004] | 45%
